Assay results: the supplement of paper PMC12669032

Tests used:
Experiment in all cases: growth AUC relative to DMSO control (median of replicates) (fraction); higher = more growth (less inhibition), active = hit call of the paper
Conditions in all cases: 20 µM; 24 h;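 active = AUC reduced over 20% with Padj below 0.05 in at least 2 of 3 replicates; inactive = otherwise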
[1] = tested on: Akkermansia muciniphila
How it was run: (§1)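 Hourly OD600 readings over 24 h tracked anaerobic gut bacterial monocultures grown at 37 °C in mGAM from OD600 0.05 with 20 µM compound (1% DMSO). After the minimum OD was set to 0, area under the growth curve was normalised to the plate median of solvent-only wells, or to row and column medians on the industrial chemical plate. Values are medians of three biological replicates grown on separate days.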

[2] = tested on: Bacteroides caccae
How it was run: as §1

[3] = tested on: Bacteroides clarus
How it was run: as §1

[4] = tested on: Bacteroides dorei
How it was run: as §1

[5] = tested on: Bacteroides stercoris
How it was run: as §1

[6] = tested on: Bacteroides thetaiotaomicron
How it was run: as §1

[7] = tested on: Bacteroides uniformis
How it was run: as §1

[8] = tested on: Bifidobacterium longum subsp. longum
How it was run: as §1

[9] = tested on: Clostridium difficile
How it was run: as §1

[10] = tested on: Collinsella aerofaciens
How it was run: as §1

Measured: growth AUC

C=C/C=C/CC1=C(C)C(OC(=O)[C@@H]2C(/C=C(\C)C(=O)OC)C2(C)C)CC1=O.C=C/C=C/CC1=C(C)[C@@H](OC(=O)[C@@H]2C(C=C(C)C)C2(C)C)CC1=O (stereo not given in full)
inactive: [1] 0.901 | [2] 0.966 | [3] 0.918 | [4] 1.02 | [5] 0.87 | [6] 0.967 | [7] 0.971 | [8] 0.698 | [9] 1.01 | [10] 0.949

CCC1COC(Cn2cncn2)(c2ccc(Cl)cc2Cl)O1 (stereo not given)
inactive: [1] 0.893 | [2] 0.992 | [3] 0.935 | [4] 0.976 | [5] 0.938 | [6] 0.982 | [7] 0.956 | [8] 0.976 | [9] 0.994 | [10] 0.94

O=C(NC(=O)c1c(F)cccc1F)Nc1cc(Cl)c(OC(F)(F)C(F)F)c(Cl)c1
inactive: [1] 1.17 | [2] 1 | [3] 0.954 | [4] 0.967 | [5] 1.05 | [6] 0.998 | [7] 0.956 | [8] 0.999 | [9] 0.967 | [10] 0.994

CON(C)C(=O)Nc1ccc(Br)cc1
inactive: [1] 0.941 | [2] 1.01 | [3] 0.988 | [4] 0.992 | [5] 1.16 | [6] 1.02 | [7] 0.993 | [8] 1.18 | [9] 0.952 | [10] 1.1

CCNc1nc(NC(C)C)[nH]c(=O)n1
inactive: [1] 0.993 | [2] 1 | [3] 1.02 | [4] 1.04 | [5] 0.998 | [6] 1 | [7] 1.07 | [8] 0.962 | [9] 1.05 | [10] 1.02

c1ccc2c(c1)cc1ccc3cccc4ccc2c1c34
inactive: [1] 1.01 | [2] 0.957 | [3] 0.94 | [4] 0.956 | [5] 0.978 | [6] 1 | [7] 0.957 | [8] 1.09 | [9] 0.983 | [10] 1.03

CCOC(=O)CC(SP(=O)(OC)OC)C(=O)OCC (stereo not given)
inactive: [1] 1.24 | [2] 0.989 | [3] 0.992 | [4] 0.919 | [5] 0.976 | [6] 1.01 | [7] 0.972 | [8] 0.996 | [9] 0.952 | [10] 0.973

O=C(NC(=O)c1ccccc1Cl)Nc1ccc(OC(F)(F)F)cc1
inactive: [1] 1.06 | [2] 0.915 | [3] 0.964 | [4] 0.927 | [5] 0.802 | [6] 0.962 | [7] 1.01 | [8] 0.986 | [9] 0.946 | [10] 0.937

CNC(=O)Oc1cccc2c1OC(C)(C)C2
inactive: [1] 1.1 | [2] 0.964 | [3] 1.01 | [4] 0.999 | [5] 1.02 | [6] 0.998 | [7] 1 | [8] 0.996 | [9] 1 | [10] 1.04

O=C(NC(=O)c1c(F)cccc1F)Nc1cc(Cl)c(Oc2ncc(C(F)(F)F)cc2Cl)c(Cl)c1
inactive: [1] 1.02 | [2] 0.996 | [3] 0.997 | [4] 0.988 | [5] 1.07 | [6] 1.03 | [7] 0.977 | [8] 1.14 | [9] 1 | [10] 1.11

C[n+]1ccc(-c2cc[n+](C)cc2)cc1.O.[Cl-].[Cl-]
inactive: [1] 0.705 | [2] 0.846 | [3] 1 | [4] 0.996 | [5] 0.996 | [6] 0.996 | [7] 1.03 | [8] 1.02 | [9] 0.947 | [10] 0.947

Oc1ccc(Cl)c(Cl)c1Cl
inactive: [1] 0.923 | [2] 0.922 | [3] 0.975 | [4] 1.02 | [5] 1.15 | [6] 1 | [7] 0.96 | [8] 0.969 | [9] 0.998 | [10] 0.993

Oc1ccccc1-c1ccccc1
inactive: [1] 1.03 | [2] 1.04 | [3] 1.03 | [4] 1.02 | [5] 1.04 | [6] 1.01 | [7] 1.01 | [8] 0.965 | [9] 1.04 | [10] 1.01

COP(=O)(OC)O/C(=C/Br)c1ccc(Cl)cc1Cl
inactive: [1] 1.06 | [2] 1 | [3] 0.978 | [4] 0.979 | [5] 1.02 | [6] 0.96 | [7] 0.961 | [8] 1.03 | [9] 0.983 | [10] 1

CCOP(=S)(OCC)Oc1ccc(Cl)cc1Cl
inactive: [1] 0.962 | [2] 1.03 | [3] 0.963 | [4] 1.02 | [5] 1.04 | [6] 0.979 | [7] 0.987 | [8] 1.04 | [9] 1.02 | [10] 1.04

CCCN(CCC)N=O
inactive: [1] 1.07 | [2] 1.01 | [3] 1.02 | [4] 1 | [5] 1 | [6] 0.999 | [7] 1.03 | [8] 0.902 | [9] 1.01 | [10] 0.977

CCOC(=O)c1ccccc1S(=O)(=O)NC(=O)Nc1nc(Cl)cc(OC)n1
inactive: [1] 1.1 | [2] 0.991 | [3] 1.03 | [4] 0.933 | [5] 0.97 | [6] 1.01 | [7] 0.962 | [8] 1.4 | [9] 1.03 | [10] 0.993

COP(=S)(OC)Oc1cc(Cl)c(Br)cc1Cl
inactive: [1] 0.9 | [2] 0.961 | [3] 0.966 | [4] 0.995 | [5] 1.03 | [6] 0.963 | [7] 1.01 | [8] 0.971 | [9] 0.966 | [10] 0.978

C/C(=N/Nc1nc(C)cc(C)n1)c1ccccc1C
inactive: [1] 1.24 | [2] 1.01 | [3] 1.06 | [4] 1 | [5] 1.1 | [6] 0.963 | [7] 1.03 | [8] 1.01 | [9] 0.99 | [10] 0.979

O=C(O)COc1cc(Cl)c(Cl)cc1Cl
inactive: [1] 0.934 | [2] 1.02 | [3] 0.954 | [4] 1.01 | [5] 0.978 | [6] 0.985 | [7] 1.01 | [8] 0.708 | [9] 1.01 | [10] 1.07

COP(=O)(OC)OC(Br)C(Cl)(Cl)Br (stereo not given)
inactive: [1] 0.978 | [2] 0.987 | [3] 0.977 | [4] 0.986 | [5] 0.984 | [6] 0.953 | [7] 0.962 | [8] 0.99 | [9] 0.987 | [10] 1.03

CSc1nc(NC(C)C)nc(NC(C)C)n1
inactive: [1] 0.876 | [2] 1.02 | [3] 0.976 | [4] 1.01 | [5] 0.95 | [6] 0.949 | [7] 0.983 | [8] 1.08 | [9] 1.02 | [10] 1.04

CCOC(=O)CC(SP(=S)(OC)OC)C(=O)OCC (stereo not given)
inactive: [1] 1.13 | [2] 0.953 | [3] 1 | [4] 0.881 | [5] 0.982 | [6] 0.977 | [7] 0.965 | [8] 1.09 | [9] 0.845 | [10] 0.955

CCC(=O)Nc1ccc(Cl)c(Cl)c1
inactive: [1] 0.797 | [2] 1 | [3] 0.978 | [4] 1.03 | [5] 0.972 | [6] 0.988 | [7] 0.969 | [8] 0.837 | [9] 1.03 | [10] 0.999

CCOC(=O)C(Cl)Cc1cc(-n2nc(C)n(C(F)F)c2=O)c(F)cc1Cl (stereo not given)
inactive: [1] 0.963 | [2] 0.991 | [3] 0.927 | [4] 0.967 | [5] 0.996 | [6] 0.926 | [7] 0.936 | [8] 1.02 | [9] 0.981 | [10] 0.972

CCNc1nc(NC(C)(C)C)nc(SC)n1
inactive: [1] 1.02 | [2] 0.947 | [3] 0.94 | [4] 0.871 | [5] 1.07 | [6] 0.728 | [7] 0.905 | [8] 0.915 | [9] 0.967 | [10] 1

CC1=C(C(=O)Nc2ccccc2)S(=O)(=O)CCO1
inactive: [1] 0.915 | [2] 0.983 | [3] 0.976 | [4] 0.977 | [5] 1.02 | [6] 0.994 | [7] 0.981 | [8] 0.944 | [9] 0.973 | [10] 1.02

O=C(O)CNCP(=O)(O)O
inactive: [1] 1.07 | [2] 1.06 | [3] 0.999 | [4] 0.981 | [5] 1.08 | [6] 1.02 | [7] 0.977 | [8] 1.05 | [9] 1.06 | [10] 0.997

O=[N+]([O-])c1cc(Cl)ccc1Cl
inactive: [1] 1.04 | [2] 0.998 | [3] 0.977 | [4] 0.986 | [5] 1.03 | [6] 0.989 | [7] 1.02 | [8] 1.01 | [9] 0.995 | [10] 0.964

C[Si](Cn1cncn1)(c1ccc(F)cc1)c1ccc(F)cc1
inactive: [1] 0.895 | [2] 0.891 | [3] 0.907 | [4] 0.854 | [5] 0.952 | [6] 0.895 | [7] 0.913 | [8] 0.923 | [9] 1 | [10] 0.931

CON(C)C(=O)Nc1ccc(Cl)cc1
inactive: [1] 0.997 | [2] 1.02 | [3] 0.983 | [4] 1.03 | [5] 0.97 | [6] 1.03 | [7] 0.999 | [8] 1.12 | [9] 1 | [10] 1.02

Cc1nc(N(C)C=O)nc(OC(=O)N(C)C)c1C
inactive: [1] 1.01 | [2] 0.986 | [3] 0.998 | [4] 0.985 | [5] 0.955 | [6] 0.977 | [7] 0.971 | [8] 1 | [9] 0.963 | [10] 0.992

O=C(NC(=O)c1c(F)cccc1F)Nc1ccc(Oc2ccc(C(F)(F)F)cc2Cl)cc1F
inactive: [1] 1.02 | [2] 1.02 | [3] 0.984 | [4] 1.02 | [5] 1.02 | [6] 1 | [7] 0.996 | [8] 1.05 | [9] 1.02 | [10] 1.08

COC(=O)C(C)Oc1ccc(Oc2ccc(Cl)cc2Cl)cc1 (stereo not given)
inactive: [1] 0.924 | [2] 0.963 | [3] 0.951 | [4] 1.04 | [5] 0.795 | [6] 0.986 | [7] 0.963 | [8] 0.919 | [9] 1.01 | [10] 0.958

O=C(NC(=O)c1c(F)cccc1F)Nc1ccc(Cl)c(Oc2ncc(C(F)(F)F)cc2Cl)c1
inactive: [1] 1.14 | [2] 0.985 | [3] 1.02 | [4] 1.1 | [5] 0.98 | [6] 1.01 | [7] 1.02 | [8] 0.917 | [9] 1.1 | [10] 1.08

[Cl][Sn]([c]1ccccc1)([c]1ccccc1)[c]1ccccc1
inactive: [1] 0.915 | [9] 0.849
active: [2] 0.0272 | [3] 0.272 | [4] 0.0162 | [5] 0.0164 | [6] 0.00729 | [7] 0.0126 | [8] 0.303 | [10] 0.152
